# PLCb3 inh: PLC-beta3 (human) inhibition, primary screen; hit rate 0.18% among 370,000; inhibition, % at 12.2 µM; Purified PLC-beta3, fluorogenic substrate, fluorescence; in the data active = inhibition above about 11%;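 note: 0% = median of compound wells on plate and 100% = full blocker control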
# KLK7 zymogen act: activators of human kallikrein-7 zymogen. P49862. purified proKLK7, EDANS-DABCYL substrate fluorescence; 100% is mature enzyme control, 0% vehicle. activation, % at 7 µM. hit rate 0.9% among 370,000;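 active = activation above the mean of all tested compounds plus 3 SD, computed per campaign excluding outliers beyond control limits, cut at about 13% in these data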
# Target sequence (P49862 whole entry, looked up): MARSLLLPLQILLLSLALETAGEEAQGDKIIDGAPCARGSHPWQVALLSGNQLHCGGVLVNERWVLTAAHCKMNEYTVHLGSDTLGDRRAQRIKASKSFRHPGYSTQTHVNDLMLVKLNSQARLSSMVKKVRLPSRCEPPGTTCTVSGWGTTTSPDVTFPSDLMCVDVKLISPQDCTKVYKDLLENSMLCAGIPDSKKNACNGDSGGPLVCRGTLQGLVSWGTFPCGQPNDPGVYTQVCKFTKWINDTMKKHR
# ADAM10 inh: ADAM10 inhibition, QFRET primary screen; O14672; recombinant ADAM10, EDANS/DABCYL FRET peptide cleavage, 3 h; inhibition, % at 7 µM; hit rate 0.62% among 370,000; AID 720582;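 active = inhibition above a per-campaign cutoff equal to the mean of compounds falling between control-based bounds plus 3 SD, cut at about 20% in these data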;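 note: 0% = DMSO wells while the 100% control is not disclosed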
# PLCg1 inh: inhibitors of human phospholipase C gamma1. P19174. purified PLC-gamma1, fluorogenic substrate, fluorescence. inhibition, % at 12.2 µM. hit rate 0.84% among 370,000; in the data active = inhibition above about 9.5%
# ADAM17 inh: inhibits human ADAM17 | P78536 | recombinant ADAM17, EDANS/DABCYL FRET peptide cleavage | inhibition, % at 6.95 µM | hit rate 0.83% among 370,000 | AID 720648;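 active = inhibition above the mean of compounds lying between control limits plus 3 SD, set per campaign, cut at about 8.5% in these data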;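 note: 0% = DMSO-only wells as the low control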
# ADAM10 counter: counter-screen for ADAM17 exosite inhibitors: inhibitors of human ADAM10. shares compounds with ADAM17 inh. recombinant ADAM10, EDANS/DABCYL FRET peptide cleavage, 3 h. inhibition, % at 6.95 µM. hit rate 47% among 2,900. AID 743256;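 active = mean inhibition over the triplicate runs exceeds the activity threshold set in the earlier primary screen, cut at about 20% in these data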;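 note: 0% = DMSO wells and 100% = marimastat wells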
# ADAM17 confirm: human ADAM17 inhibition, confirmation; recombinant ADAM17, EDANS/DABCYL QFRET peptide cleavage; shares compounds with ADAM17 inh; hit rate 65% among 2,900; inhibition, % at 6.95 µM;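 active = mean inhibition across replicates above the hit cutoff set in the primary screen, cut at about 8.5% in these data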;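 note: 0% = DMSO wells and 100% = marimastat wells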
# Numbers without * were called inactive; i = inactive; / = no result given. Sampled rows, rich in hits. Any-hit rate of the full collection: about 2.9%.
SMILES,PLCb3 inh,KLK7 zymogen act,ADAM10 inh,PLCg1 inh,ADAM17 inh,ADAM10 counter,ADAM17 confirm
COC(=O)[C@@H]1C[C@H]2CC[C@H](O)C[C@H]2N1Cc1ccccc1OC(=O)c1cccs1,0,0,3,0,11*,-5,0
Cc1ccc2c(c1)N(CCCC(=O)NCc1c(F)cccc1F)C(=O)CO2,-4,0,-8,-1,-4,/,/
Cc1cccc(NS(=O)(=O)c2ccc(C(=O)N3CCN(c4ccccc4O)CC3)cc2)c1C,-8,1,10,0,6,/,/
COc1cc(NC(=O)C2CCCN(S(=O)(=O)c3ccc(Cl)s3)C2)cc(OC)c1 (stereo not drawn),2,0,5,-2,10*,35*,19*
CCC/C=C/c1ccc(CN2C(C(C)C)C(=O)N(Cc3cn(CCC4OCCO4)nn3)CCS2(=O)=O)cc1 (stereo not drawn),10,0,12,4,11*,30*,17*
CCc1ccc(C(=O)Nc2cc(S(=O)(=O)N3CCOCC3)ccc2N2CCOCC2)cc1,-2,0,6,6,9.1*,-4,3
Cc1ccc(NC(=O)C2COc3ccccc3O2)cc1S(=O)(=O)N1CCOCC1 (stereo not drawn),-6,-1,7,-2,-4,/,/
N#CCc1ccc(NS(=O)(=O)c2ccc(C3CCCCC3)cc2)cc1,-1,0,15,0,10.0*,24*,10*
COc1ccc2c(c1)OC[C@H]1[C@H]2N2C(=O)CN(Cc3ccc(Cl)cc3)C(=O)[C@@]2(C)[C@H]1c1ccccc1,-2,-1,16,3,9.9*,29*,13*
Cc1ccc(NC(=O)c2ccc(F)cc2)cc1S(=O)(=O)N1CCCCCC1,8,0,6,8,4,/,/
CCOc1cc(/C=N/NC(=O)c2ccc3c(c2)OCCO3)cc(Br)c1O,i,0,-6,-474,23*,-19,1
COc1ccc(-c2noc(C3CCCN(C(=O)NC4CCC(C)CC4)C3)n2)cc1 (stereo not drawn),4,1,-3,2,-1,/,/
CC1OC2CC(=O)OC2C2=C1C(=O)c1c(O)cccc1C2=O (stereo not drawn),-5,2,-16,2,-3,/,/
CC1(c2nnnn2-c2ccc3c(c2)OCCO3)CCC(=O)N1CCc1c[nH]c2ccccc12 (stereo not drawn),-1,0,7,2,-2,/,/
Cc1cccc(C(=O)Nc2nc3ncccn3c2-c2ccc(F)cc2)c1,-154,3,-105,-127,-30,/,/
COC(=O)C1CN(Cc2ccc(OC)cc2)CCS(=O)(=O)N1Cc1cn(Cc2ccc(OC)cc2)nn1 (stereo not drawn),6,0,-2,3,2,/,/
O=C(Cn1c(CO)nc2ccccc21)NCc1ccc2c(c1)OCO2,-7,0,2,2,-2,/,/
O=C(COC(=O)c1ccc(F)c(S(=O)(=O)N2CCOCC2)c1)c1ccc(Cl)cc1,-4,1,2,1,1,/,/
Cc1ccc(Sc2ccc(/C=C3/C(=O)NN(c4ccccc4)C3=O)o2)cc1,-9,0,20,1,8.8*,15,7
CN(C)c1ccc(NC(=O)c2ccc(COc3cccc(Cl)c3)o2)cc1,-11,0,17,-8,10*,18,12*
CC(=O)Nc1ccc(NC(=O)C(C)OC(=O)CCC2CCCC2)cc1 (stereo not drawn),-3,0,-1,0,-1,/,/
O=C(Nc1ccc(F)cc1)c1nsc(Cl)c1Cl,2,-1,4,0,-2,/,/
Cc1cc(C(=O)O[C@H]2[C@H](Cc3ccccc3)NS(=O)(=O)[C@H]3C[C@@H]4C=C[C@]23O4)ccc1[N+](=O)[O-],6,0,3,3,2,/,/
C=CC[C@H]1CC(C)=C[C@H](CC=C)N1C(=O)c1cc(COc2ccccc2SC)on1,-4,0,13,4,9.4*,29*,14*
CCOC(=O)C1(CC2CCCCO2)CCN(C(=O)Nc2cccc(SC)c2)CC1 (stereo not drawn),4,0,2,7,9.2*,3,0
SMILES,PLCb3 inh,KLK7 zymogen act,ADAM10 inh,PLCg1 inh,ADAM17 inh,ADAM10 counter,ADAM17 confirm
C[C@H]1CN(c2ccc(Br)cc2)C(=O)[C@@H]1CC(=O)Nc1ccccc1,4,0,9,2,11*,7,6
O=C(Cc1ccccc1)N1CCN(C(=O)c2ccco2)CC1,-1,0,1,-1,-3,/,/
CC(COc1cccc(F)c1)CN1CCC(C(O)(c2ccccc2)c2ccccc2)CC1 (stereo not drawn),3,1,14,8,9.8*,11,6
O=C(Cc1ccccc1[N+](=O)[O-])OCN1C(=O)c2ccccc2C1=O,-5,0,-6,0,-1,/,/
CCCS(=O)(=O)NC(=O)C1(C)CCN(C(=O)c2cc(C)n(C(C)(C)C)n2)C1 (stereo not drawn),2,0,-5,0,-3,/,/
CCCCOc1cc(C)nc(NCc2ccccc2)n1,5,1,14,9,11*,16,8
CC(=O)Nc1c(-c2ccc(C)cc2)nc2ncccn12,i,10,i,i,-306,/,/
NS(=O)(=O)c1ccc(NC(=O)N[C@@H](Cc2ccccc2)C(=O)O)cc1,5,0,0,4,9.8*,11,8
COC(=O)c1ccc(CCc2cc(O)c(Br)cc2O)cc1,-15,2,0,-6,8.9*,-2,-1
O=C(Cc1ccc(Nc2nc3ccc(Br)cc3[nH]2)cc1)NCCc1cccs1,3,0,7,7,8.9*,14,9.5*
Cc1cc(SCC(=O)Nc2cccc(S(=O)(=O)NC3=NCCCCC3)c2)c(C)cc1Br,3,0,15,3,11*,28*,18*
COc1ccc(-c2cn[nH]c2-c2ccc(OCc3ccc([N+](=O)[O-])cc3)cc2O)cc1OC,-7,0,11,0,9.8*,25*,14*
COc1ccccc1C(=O)COC(=O)c1cccc(S(=O)(=O)N2CCCC2)c1,-8,0,-6,-3,-1,/,/
Oc1ccc(Nc2ccccc2F)c2cccnc12,-55,/,5,-38,1,/,/
CC(C)COc1cccc(C(=O)Nc2cc(S(=O)(=O)N3CCOCC3)ccc2N2CCCC2)c1,-20,0,-6,-7,11*,21*,11*
CCOC(=O)CC1C(=O)NCCN1C(=O)c1ccc(F)cc1F (stereo not drawn),1,0,-2,-1,-2,/,/

# Assay outcomes as filed in PubChem BioAssay.
